Assay outcomes from PubChem.
This is a sample that favours compounds with a hit; in the whole collection about 2.3% have one here.
SENP8 block-1: human SENP8 protease inhibitors, primary screen, biochemical, fluorescence, Nedd8 protein substrate, uHTS; inhibition, % at 20 µM; hit rate 0.64% among 360,000; Sentrin-specific protease 8 (Homo sapiens), Q96LD8; recombinant SENP8; in the data active = inhibition mostly above about 40%, no sharp cut-off; inactive = mostly below about 27%
HSP90 inh: HSP90 inhibitors, primary screen, cell lysate, luminescence | Rabbit reticulocyte lysate, luciferase refolding luminescence, 3 h | inhibition, % at 5.6 µM | hit rate 0.91% among 290,000 | Heat shock protein HSP 90 (rabbit reticulocyte lysate; luciferase refolding);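 active = inhibition above the screen-wide mean plus 3 SD, computed separately per campaign, cut at about 16% in these data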;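 note: 0% = DMSO wells and 100% = 60 µM geldanamycin wells; inhibitors lower the luminescence because luciferase stays unfolded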
LGR2 inh: inhibitors of bursicon-induced LGR2 CRE-luciferase signal, primary screen, cell-based, HEK293, CRE-luciferase reporter, bursicon stimulation | Drosophila bursicon receptor LGR2 (rickets) | bursicon-stimulated, 4 h | inhibition, % at 9.99 µM | hit rate 0.35% among 380,000 | AID 720647, 2013;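 active = drop in luminescence signal, shown as inhibition above about 50% in the replicate tests, limit read from the data, passing the limit was not always enough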;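 note: agonist challenge used bursicon conditioned medium at about half maximal strength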
SENP7 inh: SENP7 protease inhibitors, primary screen, biochemical, luminescence, uHTS; inhibition, % at 5 µM; AID 434973, 2010; recombinant SENP7, Z-RLRGG-aminoluciferin luminescence, 40 min; Sentrin-specific protease 7 (Homo sapiens), Q9BQF6; hit rate 1.5% among 330,000;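 active = inhibition above about 50% at the single test dose, limit read from the data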;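 note: plate controls were DMSO with enzyme for no effect and no enzyme buffer wells for full effect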
SENP6 inh: SENP6 protease inhibitors, primary screen, biochemical, luminescence, uHTS | Recombinant SENP6 catalytic domain, aminoluciferin luminescence | inhibition, % at 10 µM | hit rate 1.8% among 330,000;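 active = inhibition above about 50% at the single tested dose, limit read from the data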;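 note: plate controls were DMSO wells with enzyme for no effect and DMSO wells lacking enzyme for full effect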
Target sequence (Q9GZR1 628-1112 limits assumed): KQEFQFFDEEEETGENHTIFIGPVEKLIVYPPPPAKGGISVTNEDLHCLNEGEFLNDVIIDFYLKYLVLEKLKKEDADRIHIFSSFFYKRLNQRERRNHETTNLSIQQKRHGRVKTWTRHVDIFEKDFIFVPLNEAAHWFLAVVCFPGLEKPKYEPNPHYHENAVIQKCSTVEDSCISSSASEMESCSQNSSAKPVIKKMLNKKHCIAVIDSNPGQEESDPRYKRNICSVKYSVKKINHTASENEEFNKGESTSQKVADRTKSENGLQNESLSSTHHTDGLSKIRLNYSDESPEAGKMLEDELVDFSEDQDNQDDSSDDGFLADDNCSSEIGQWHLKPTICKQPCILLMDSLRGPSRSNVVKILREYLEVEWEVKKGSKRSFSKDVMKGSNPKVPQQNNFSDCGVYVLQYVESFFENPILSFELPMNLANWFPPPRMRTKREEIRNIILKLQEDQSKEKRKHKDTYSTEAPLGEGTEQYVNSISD
SENP8 block-2: SENP8 protease inhibitors, primary screen, biochemical, luminescence; hit rate 1.2% among 330,000; inhibition, % at 10 µM; purified SENP8, Z-RLRGG-aminoluciferin cleavage; Sentrin-specific protease 8 (Homo sapiens), Q96LD8; AID 2540, 2010; in the data active = inhibition above about 50%
SENP8 conf: SENP8 protease inhibitors, retest, confirmation, biochemical, luminescence, single concentration; shares compounds with SENP7 inh; AID 488912, 2010; inhibition, % at 12.5 µM; Recombinant SENP8, Z-RLRGG-aminoluciferin luminescence, 60 min; hit rate 40% among 6,200;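 active = mean inhibition across replicates above about 50%, limit read from the data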
SENP6 conf: SENP6 protease inhibitors, confirmation, biochemical, luminescence, single concentration; shares compounds with SENP7 inh; inhibition, % at 12.5 µM; recombinant SENP6, Z-RLRGG-aminoluciferin luminescence; AID 488915, 2010; hit rate 58% among 6,200
SENP7 confirm: SENP7 protease inhibitors, retest, confirmation, biochemical, luminescence, single concentration; inhibition, % at 12.5 µM; hit rate 69% among 6,200; recombinant SENP7, Z-RLRGG-aminoluciferin luminescence, 40 min; shares compounds with SENP7 inh
Casp3 select: caspase-3 protease inhibitors, confirmation, selectivity assay for SENP inhibitor project, biochemical, single concentration. shares compounds with SENP7 inh. purified caspase-3, Z-DEVD-aminoluciferin luminescence, 60 min. inhibition, % at 12.5 µM. hit rate 60% among 6,200;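 active = mean inhibition above about 50%, limit read from the data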;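 note: plate controls were enzyme with DMSO for no effect and wells without caspase-3 for full effect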
SENP luc ctr: counter-screen for SENP inhibitors: luminescence interference; shares compounds with SENP7 inh; Pre-incubated SENP8/Z-RLRGG-aminoluciferin, luciferase luminescence interference; inhibition, % at 12.5 µM; hit rate 39% among 6,200;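 active = mean inhibition above about 50% when retested at one dose, limit read from the data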;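 note: plate controls were DMSO wells with completed reaction for no effect and substrate without enzyme for full effect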
Numbers without * were called inactive; . = no result shown.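 Rule for the calls, unless noted: active = mean inhibition above about 50% in the one-dose retest (limit read from the data); inactive = the rest.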

SMILES	SENP8 block-1	HSP90 inh	LGR2 inh	SENP7 inh	SENP6 inh	SENP8 block-2	SENP8 conf	SENP6 conf	SENP7 confirm	Casp3 select	SENP luc ctr
CN(C)c1ccc(C=Nc2ccccc2C(N)=O)cc1	-274	10	.	96*	93*	89*	45	90*	101*	95*	32
CCN1C(=O)/C(=C2\SC(N3CCOCC3)=NC2=O)c2ccccc21	17	0	13	-14	-18	-30	.	.	.	.	.
COC(=O)c1ccc(S(=O)(=O)N2C3CCC2CC(NC(=O)C2CC2)C3)cc1 (stereo not drawn)	4	-4	-9	4	-12	-1	.	.	.	.	.
COc1cccc(NC(=O)C(C)C)c1	8	.	-7	4	-15	4	.	.	.	.	.
O=C(Nc1ccc(C(=O)N2CCCC2)cc1)c1ccccc1F	5	1	-26	77*	69*	58*	66*	68*	91*	93*	78*
O=C(Nc1ccccc1)Nc1ccccc1C(=O)NCc1ccccc1	-400	-1	.	52*	7	-4	-2	-3	74*	34	6
O=C(Nc1ccsc1C(=O)O)c1cccc(C(F)(F)F)c1	7	-3	-32	43	75*	69*	82*	82*	92*	80*	83*
Nc1cccc2cc(-c3ccccc3)oc12	-497	.	-68	48	55*	36	34	35	72*	32	53*
CSc1ccc(/C=C/C(=O)c2ccc(O)cc2)cc1	-173	1	-17	34	81*	74*	69*	64*	42	23	50
CC(C)C#Cc1ccc2c(c1)O[C@H](CN(C)C(=O)c1ccncc1)[C@@H](C)CN([C@H](C)CO)S2(=O)=O	.	.	-25	.	.	.	.	.	.	.	.
Cc1ccc(S(=O)(=O)N(C)C[C@@H]2Oc3ncc(-c4ccccc4)cc3C(=O)N([C@@H](C)CO)C[C@H]2C)cc1	.	.	-15	.	.	.	.	.	.	.	.
CC1CCCCN1S(=O)(=O)c1ccc(C(=O)Nc2sccc2C(N)=O)cc1 (stereo not drawn)	-30	-3	-43	79*	83*	86*	87*	88*	97*	74*	40
COc1cccc(NC(=O)NC2CCCCCCC2)c1	15	1	-51	-16	-8	-2	.	.	.	.	.
COC/C=C/C1=CC2=CC(=O)C(C)(OC(=O)c3cnc4ccccc4n3)C(=O)C2=CN1Cc1ccc(OC)cc1 (stereo not drawn)	37	.	-8	6	16	3	.	.	.	.	.
CC(=O)NCCC(Cc1ccccc1)c1ccco1 (stereo not drawn)	12	0	.	0	13	-3	.	.	.	.	.
Cc1cccc(C(=O)Nc2sc(C)c(-c3ccccc3)c2C#N)c1	-47	-4	.	33	60*	24	30	40	54*	31	8
C[C@@H]1CN([C@@H](C)CO)C(=O)c2cc(NC(=O)CCC(F)(F)F)ccc2O[C@@H](C)CCCCO[C@H]1CN(C)C(=O)Nc1ccc(C(F)(F)F)cc1	.	.	16	.	.	.	.	.	.	.	.
COc1cccc2c1C(=O)c1c(O)c3c(c(O)c1C2=O)C[C@@](O)(C(=O)CO)C[C@@H]3O[C@H]1C[C@H](N)[C@H](O)[C@H](C)O1	26	7	.	13	7	9	.	.	.	.	.
COc1cccc(S(=O)(=O)N2CCC3(CC2)CN[C@@H](CO)c2c3c3ccc(OC)cc3n2C)c1	.	.	4	.	.	.	.	.	.	.	.
Cc1ccc(Nc2nc3ccccc3o2)cc1F	16	4	.	87*	88*	78*	57*	81*	98*	75*	48
Cc1c(N)cccc1N	20	.	2	4	6	14	.	.	.	.	.
O=C(Nc1ccc(Nc2ccccc2)cc1)c1ccc(Cl)cc1	1	.	2	6	-7	-9	.	.	.	.	.
C[C@H](CO)N1C[C@H](C)[C@@H](CN(C)C(=O)C2CCOCC2)Oc2cc(C#Cc3ccncc3)ccc2S1(=O)=O	.	.	-4	.	.	.	.	.	.	.	.
COc1cccc(/C=N/Nc2ccccc2C(=O)O)c1O	10	0	-45	79*	93*	88*	94*	94*	99*	92*	93*
CC(C)Cc1nnc(NC(=O)CC(=O)Nc2ccccc2C(=O)O)s1	13	2	.	40	70*	53*	-1	67*	88*	89*	55*
SMILES	SENP8 block-1	HSP90 inh	LGR2 inh	SENP7 inh	SENP6 inh	SENP8 block-2	SENP8 conf	SENP6 conf	SENP7 confirm	Casp3 select	SENP luc ctr
COc1ccccc1-c1nc2cc3ccccc3cc2nc1-c1ccccc1	-144	3	-5	4	51*	6	-4	3	-5	-3	-3
Cc1ccc(NC(=O)c2ccco2)cc1C	21	-3	.	65*	67*	32	50*	48	80*	73*	52*
Nc1cccc(-c2cn3cc(C(F)(F)F)cc(Cl)c3n2)c1	-28	8	.	86*	82*	70*	84*	84*	97*	86*	86*
CN(c1ccc(C(=O)NCCc2ccccc2)cc1)S(C)(=O)=O	10	10	18	55*	26	-4	8	6	56*	69*	40
CNC[C@H]1OCCCC[C@H](C)Oc2ccc(NS(=O)(=O)c3ccc(OC)cc3)cc2C(=O)N([C@H](C)CO)C[C@@H]1C	.	.	15	.	.	.	.	.	.	.	.
Cc1noc(C)c1NC(=O)N[C@H]1CC[C@@H](CC(=O)N2CCN(C)CC2)O[C@H]1CO	.	.	2	.	.	.	.	.	.	.	.
CCOc1ccccc1NC(=O)Nc1ccccn1	22	3	2	4	-15	0	.	.	.	.	.
O=[N+]([O-])c1cccc(C2=NC(c3ccccc3)CO2)c1 (stereo not drawn)	-4	-3	-25	6	-3	-2	.	.	.	.	.
COc1ccc(OCc2nc3ccccc3[nH]2)cc1	13	7	.	29	72*	72*	39	76*	94*	90*	80*
